Each structure is given as a SMILES string. “And” between values parts separate entries of the source, which are not always exact repeats. Equal values may be shown once. This is part of a sample that, as a whole, favours compounds with a hit. Of some 83,000 tested, about 20% had one in any assay.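 Results are percent growth after 48 hours of single-concentration exposure. 100 means growth as in untreated cells, lower positive values show inhibition; negative values down to -100 show cell death.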 A number with no mark means an inactive call. The source made the active and inactive calls. The calls were made as follows: active = growth percent below 10; inactive = the rest.

The test relates to MDA-MB-468 breast. The experiment in a line: NCI-60 one-dose screen, 48 h (100 = growth as untreated, 0 = no growth, -100 = all killed). As to conditions: 10 µM unless noted.
Regarding `[Au+].[N-]=C=O.c1ccc(CN2[CH-]N(Cc3ccccc3)C(c3ccccc3)=C2c2ccccc2)cc1`, the growth was 72.7%.
With `CNC12C3C4C1C1C2C3C41C(=O)N[C@H](C(=O)N(C)[C@H](C[C@@H](OC(C)=O)c1nc(C(=O)N[C@@H](Cc2ccccc2)C[C@H](C)C(=O)OC)cs1)C(C)C)C1CC1` (some centres not stated) the figure was -46.5% (active).
Consider `O=C(Nc1ccncc1F)c1cn(CC2CC2)c2ccccc12`, for which the growth is 107%.
Take `O=P(N1CC1)(N1CC1)N1CCc2ccccc21`: the growth is 95.2%.
Regarding `COC(=O)[C@@H](C)C[C@H](Cc1ccccc1)NC(=O)c1csc([C@@H](C[C@H](C(C)C)N(C)C(=O)C2(NC(=O)[C@H]3CCCCN3C)CC2)OC(C)=O)n1`, the growth is -4.03% (active).
Turning to `CCC(=O)C(CC(C)[N+](C)(C)C)(c1ccccc1)c1ccccc1` (configuration not stated), the growth was 85.5%.
With `O=C(CC1(O)C(=O)N(Cc2ccccc2)c2ccc(Br)cc21)c1ccc(C(=O)NCC2CCC3(CC2)OOC2(CCCCC2)OO3)cc1` (configuration not stated) the figure was 27.9%; with `COC(=O)[C@@H](C)C[C@H](Cc1ccccc1)NC(=O)c1nc([C@@H](C[C@H](C(C)C)N(C)C(=O)[C@@H](NC(=O)[C@H]2C[C@H](O)CCN2C)C(C)C)OC(C)=O)sc1C(C)C`, -0.0807% (active).
With `CC/C(=C/c1ccc(OC)cc1)[N+](=O)[O-]`, the growth was -56.6% (active).
Take `COc1cc[c]([Hg][Cl])cc1`: the growth was -62.8% (active).
Consider `O=C1CCC(=O)N1SC(Cl)(Cl)Cl`, for which the growth was 116%.
In the case of `CCCCCCCCCCCCCCCCCCn1cc[n+](C)c1`, the growth is -42.3% (active) and -20.4% (active).

Values taken from PubChem BioAssay (NCI).
